# Assay outcomes from PubChem.
# In the library only some 7.9% were active in any assay of this set; here they are far more common.
# Lassa entry inh = qHTS for Inhibitors of binding or entry into cells for Lassa Virus; 300,000 compounds, 1.2% hits; Lassa virus pseudotype entry inhibition, cell reporter; AID 540256, 2011; Potency, µM (titrated, usually from 37.9 µM), without a hit: at the highest dose activity change, negative = inhibition, hits mostly inhibitors; calls by dose curve; tested in HEK293 cells; further: potency means the concentration at half of the fitted maximal effect; nearly all actives have a fitted effect of over 50% in size
# HCV inh = qHTS Assay for Inhibitors of Hepatitis C Virus (HCV); Huh7.5.1 HCVcc-Cre infection, luciferase reporter, 44 h; Potency, µM (titrated, usually from 41.8 µM), without a hit: top-dose activity change, negative = inhibition, most hits filed as inhibitors; 340,000 compounds, 3.4% hits; active means well fitted inhibition curve with a large enough effect; inconclusive means small, poorly fitted or top-dose-only effect, or another doubt; inactive means no such curve, though single readings can be large or run the other way; further: potency means the concentration at half of the fitted maximal effect
#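 Reporter virus HCVcc-Cre (~0.5 moi) infects cells exposed to compound; seeding density 1,000 cells/well with 4 h settling beforehand. Luminescence, 15 sec read, taken 44 h post-infection following a 15 min RT substrate incubation.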
# FMDV antiviral = High Throughput Screening for Foot and Mouth Disease Virus Antivirals | FMDV antiviral cell-based qHTS | Potency, µM (series often up to 57.9 µM), for the others: top-dose activity change, negative = inhibition, actives largely listed as inhibitors | 410,000 compounds, 1.2% hits | AID 1159524, 2015; calls by dose curve; tested in HEK293T cells; further: read-out not given here; potency means the concentration at half of the fitted maximal effect; nearly all actives have a fitted effect of over 45% in size
# Marburg entry inh = qHTS for inhibitors of binding or entry into cells for Marburg Virus. Marburg virus pseudotyped entry inhibition, cell reporter. Potency, µM (highest dose often 37.8 µM), without a hit: at the top dose activity change, negative = inhibition, usual class: inhibitors. AID 540276, 2011. 300,000 compounds, 1.8% hits; calls by dose curve; tested in HEK293 cells; further: potency means the concentration at half of the fitted maximal effect
# HCMV antiviral = qHTS Assay for inhibitors of the human cytomegalovirus (HCMV); HFF cells, HCMV-luciferase reporter, 72 h; active compounds read low; 410,000 compounds, 4.5% hits; activity change, negative = inhibition, % at 57.5 µM; in the data active means activity change below about -60%; inconclusive means no clear call, values can overlap the other calls; inactive means above about -39%
#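 Inhibition of viral replication was scored as loss of reporter luminescence in HFFs infected with HCMV-luciferase (MOI 1 PFU/cell) for 72 h; compounds tested at 2 doses, normalized to buffer and Salinomycin controls.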
# * hit, by the source's call; ? = inconclusive; · = no result given; ! = not active in a repeat; [ ] = another dose, or the depositor's remark. On the % scale 0 is the no-effect control and ±100 the full control effect.
SMILES,Lassa entry inh,HCV inh,FMDV antiviral,Marburg entry inh,HCMV antiviral
COc1ccc(C2C(C(=O)c3ccco3)=C(O)C(=O)N2CC2CCCO2)cc1OC (stereo not drawn),10%[46.1 µM],7%,-9%,-10%[46.1 µM],23
COc1ccc(C(NC(=O)c2ccc(-c3ccccc3)cc2)c2ccccc2)cc1 (stereo not drawn),?,25%,2%,-16%,-66*
O=C(Nc1ccc(F)cc1)C1C(c2ccccc2)C1(Cl)Cl (stereo not drawn),-6%,11%,?,-21%,-68*
Cc1ccc(S(=O)(=O)N2C[C@H]3C(=O)C[C@@H](c4ccccc4)N(S(C)(=O)=O)[C@H]3C[C@H]2c2ccccc2)cc1,·,·,-1%,·,-95*
CCC1(c2ccccc2)NC(=O)N(CC(=O)NNC(=O)c2ccc(F)cc2)C1=O (stereo not drawn),4%,22%,-21%,?,-8
CCCCC(=O)N1C(C)CCC1C (stereo not drawn),·,·,-6%,·,-24
CC(=O)c1cccc(NC(=O)C2Cc3c(-c4cccc(C(N)=O)c4)ccnc3O2)c1 (stereo not drawn),·,·,?,·,18
O=C(NCCCN1CCOCC1)c1cnn(-c2ncc3c(n2)-c2ccccc2CC3)c1C1CC1,·,·,-6%,·,·
O=C(Nc1cccc(S(=O)(=O)C(F)F)c1)c1ccc(S(=O)(=O)N2CCOCC2)cc1,-10%,-13%,?,?,7
COc1ccc(NS(=O)(=O)c2ccc(NC(=O)C3CC3)cc2)cc1,?,10µM*,-19%,-26%,-10
COc1ccccc1N1CCN(S(=O)(=O)CCNC(=O)CC2CCCCC2)CC1,?,7%[8.37 µM],?,-28%,-34
O=S(=O)(Nc1nc2ccccc2nc1Nc1cccc(S(=O)(=O)N2CCCCC2)c1)c1ccccc1,?,?,?,?,-83*
Cc1nn(C)c(C)c1CN(C)S(=O)(=O)c1ccc2ccccc2c1,?,?,-1%,?,-82*
S=C(Nc1ccccn1)c1ccccn1,?,13%,0%,?,-82*
COCCOC(=O)C1=C(C)NC(C)=C(C(=O)OC(C)C)C1c1cccc([N+](=O)[O-])c1 (stereo not drawn),?,?,-18%,5.6µM*!,?
Cc1cc(C(=O)O)c(C)n1-c1ccccc1,12%,6%,-4%,14%,26
Cc1ccc(/C=C2\SC(=S)N(CCCC(=O)Nc3cccc(C(=O)O)c3)C2=O)cc1,·,-2%,38%,·,-35
COc1ccc(OC)c2sc(N(CCCN(C)C)C(=O)CCS(=O)(=O)c3ccccc3)nc12,-25%,?,35µM*,?,16
O=C(Cn1c(-c2cccs2)cc2ccccc21)NCCCN1CCN(c2ccccc2F)CC1,?,·,-19%,·,-68*
COc1ccc(-c2nsc3c(N4CCCCC4C)ncnc23)cc1 (stereo not drawn),·,?,0.032µM*,·,-97*
Cc1ccc(C(=O)NCC(=O)Nc2ccncc2)cc1C,-15%[46.1 µM],6%,-17%,17%[46.1 µM],-74*
CCOc1ccc(CNC(=O)c2ccc(Sc3ccc(C)cc3)c(N)c2)cc1OC,?,·,?,·,-62*
CC(C)n1ncc2c(C(=O)N3CCN(Cc4ccc(Br)s4)CC3)cc(C3CC3)nc21,·,10µM*,-30%,·,-24
O=C(Nc1ccc(OCCO)cc1)c1csc([C@@H]2O[C@H](CO)[C@H](O)[C@H](O)[C@H]2O)n1,·,·,-12%,·,0
O=C(CN1C(=O)CCc2cc(S(=O)(=O)N3CCOCC3)ccc21)NCc1ccc(F)cc1,2%[46.1 µM],·,7%,·,5
Cc1nnc(N/N=C/c2cc([N+](=O)[O-])c(N3CCC(C)CC3)cc2N2CCC(C)CC2)n1N,-5%,13µM*,?,?,?
CCOC(=O)c1ccc2c(c1)N(CC(=O)Nc1ccc(CC)cc1)C(=O)c1ccccc1S2,25%[46.1 µM],·,-4%,·,-7
CCCCc1c(Cc2cccc(F)c2)ncn1CCc1ccccc1OC,·,·,32µM*,·,-66*
COc1ccc(OC)c(NC(=O)N2c3ccccc3Sc3ccccc32)c1,19%[46.1 µM],·,3%,-3%[46.1 µM],3
CCOC(=O)[C@]12CCC=C1N(Cc1ccccc1)C(=O)[C@H](CC(=O)NCc1cccc(C(F)(F)F)c1)C2,·,·,-12%,·,-97*
